Assay outcomes as filed in PubChem.
JMJD2E inh: inhibitors of human JMJD2E histone demethylase. B2RXH2. JMJD2E catalytic domain, FDH-coupled NADH fluorescence (FDH is formaldehyde dehydrogenase). Potency, µM (highest dose often 57.1 µM), hits mostly inhibitors. 1.6% of 230,000 active. AID 2147; further: nearly all actives have a fitted effect of over 50% in size
Target sequence (B2RXH2 1-337 limits assumed): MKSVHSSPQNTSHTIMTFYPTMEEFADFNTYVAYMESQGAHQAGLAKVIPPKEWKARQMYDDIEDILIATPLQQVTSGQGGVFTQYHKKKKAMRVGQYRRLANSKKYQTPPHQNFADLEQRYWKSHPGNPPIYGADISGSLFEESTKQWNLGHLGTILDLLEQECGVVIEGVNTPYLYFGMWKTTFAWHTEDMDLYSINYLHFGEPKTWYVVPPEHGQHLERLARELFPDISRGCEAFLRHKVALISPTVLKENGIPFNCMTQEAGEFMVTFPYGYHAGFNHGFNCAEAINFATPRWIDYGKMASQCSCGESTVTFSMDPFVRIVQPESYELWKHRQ
HTT cytoprotect: Huntington cell model cytoprotection by ATP luminescence; PC12 HTT-Q103 induced, cytoprotection, ATP luminescence, 40 h; Potency, µM (highest dose often 56.4 µM), usual class: activators; 0.14% of 230,000 active; AID 1471; active means well fitted curve in the direction sought with a large enough effect; inconclusive means small, poorly fitted or top-dose-only effect, or another doubt; inactive means no such curve, though single readings can be large; an effect the other way counts as inactive or inconclusive; further: nearly all actives have a fitted effect of over 45% in size
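Stable PC12 Q103-GFP cells in serum-supplemented, phenol red-free DMEM; induction by tebufenozide at 100 nM final; compound dose series; cell viability quantified luminescently from ATP.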
HPGD block: blocks human HPGD enzyme activity | P15428 | purified HPGD, NADH fluorescence kinetic, PGE2 substrate | Potency, µM, hits mostly inhibitors | 4.3% of 150,000 active
Target sequence (P15428 whole entry, looked up): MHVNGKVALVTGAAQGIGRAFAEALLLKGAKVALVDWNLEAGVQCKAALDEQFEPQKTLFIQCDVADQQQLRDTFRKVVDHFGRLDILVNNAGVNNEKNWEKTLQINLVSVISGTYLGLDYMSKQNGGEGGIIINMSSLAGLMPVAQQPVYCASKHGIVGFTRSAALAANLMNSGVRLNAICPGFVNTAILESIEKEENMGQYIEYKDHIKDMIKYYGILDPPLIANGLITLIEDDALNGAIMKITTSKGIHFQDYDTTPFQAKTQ
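NADH formation kinetics: reaction with 30 uM PGE2 and 1 mM NAD+ (final), 20 nM enzyme, Tris-HCl pH 8 with Tween 20, after 15 min compound preincubation at room temperature. Fluorescence change, last versus first of five reads.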
ALDH1A1 inh: blocks purified human ALDH1A1 activity; P00352; Potency, µM (doses to about 75.3 µM), hits mostly inhibitors; 7.3% of 220,000 active; Purified ALDH1A1, NADH fluorescence, propionaldehyde substrate; AID 1030
LMNA splice mod: LMNA splicing modulation; Potency, µM (titrated, usually from 46.1 µM), most hits filed as inhibitors; HeLa LMNA splicing GFP/RFP minigene ratio, 48 h; 0.01% of 200,000 active; active means well fitted inhibition curve with a large enough effect in the signal ratio, with a control signal flat, not every such curve was filed as active; inconclusive means small, poorly fitted or top-dose-only effect, or effect the other way, or a change in a side signal; the % refers to the signal ratio
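Read-out is the ratio of GFP to DsRed2 object intensity, acquired by 488 nm laser-scanning cytometry on HeLa lamin A-EGFP minigene reporter cells. Compound incubation 48 hrs at 37 °C in Opti-MEM with 2% FBS; DMSO 0.5% final.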
HttQ103 aggreg: reduces HttQ103-GFP aggregates in PC12 cells. Potency, µM (titrated, usually from 46.1 µM), most hits filed as inhibitors. PC12 HttQ103-GFP aggregates, Acumen cytometry, 40 h. AID 1688. 1.1% of 220,000 active; active means well fitted curve in the direction sought with a large enough effect; inconclusive means small, poorly fitted or top-dose-only effect, or another doubt; inactive means no such curve, though single readings can be large; an effect the other way counts as inactive or inconclusive; further: nearly all actives have a fitted effect of over 60% in size
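Compounds (qHTS titration) were added to PC12 cells expressing an ecdysone-driven HTT exon 1 Q103–GFP fusion after induction with 100 nM tebufenozide. Aggregate formation was measured as GFP objects in cell lysates.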
Numbers stand for hits; n = inactive; u = inconclusive; x = not tested or not shown; [ ] = dose if it differs, or a comment. This is a sample that favours compounds with a hit; in the whole collection about 9.2% have one here. Unless noted, the call rests on the fitted dose curve; in most records, active means well fitted inhibition curve with a large enough effect (not every such curve was filed as active); inconclusive means small, poorly fitted or top-dose-only effect, or another doubt; inactive means no such curve, though single readings can be large or run the other way.

SMILES | JMJD2E inh | HTT cytoprotect | HPGD block | ALDH1A1 inh | LMNA splice mod | HttQ103 aggreg
[O-]/[N+](=C/c1ccc(F)cc1)c1ccc(Cl)cc1 | n | n | n | 6.3µM | n | n
COc1ccc(CC(=O)Nc2cccc(-c3nnc(-c4ccccc4)o3)c2)cc1OC | n | n[0.074 µM] | n | u | u | 22µM
COCCN(C)Cc1cn(-c2ccc(F)cc2F)nc1-c1ccccc1C | n | n[10 µM] | x | 25.1µM | x | u
COC(=O)C/C=C\[C@H](C)[C@H](CO)NS(=O)(=O)c1ccc(C)cc1 | x | n[10 µM] | x | n[13.5 µM] | x | x
CN(CC(=O)Nc1ccc(Cl)cc1)c1ccc(S(=O)(=O)N2CCCCC2)cc1[N+](=O)[O-] | n | n[10 µM] | n | 11µM | u | n
Cc1ncc([N+](=O)[O-])n1C[C@H](O)CCl | n | u | n | n | n | n
CCC(C)NC(=O)c1ccc(C(=O)c2ccccc2)cc1 (stereo unspecified) | n | n[10 µM] | x | u | n | n
CC1(C)Cc2c(c(-c3ccco3)nc3n[nH]c(N)c23)CO1 | n | n | u | 25µM | u | n
CCOc1ccc2nc(SCC(=O)c3ccc(C)s3)sc2c1 | n | n[10 µM] | 14.1µM | u | n | u
Cc1cc(Br)ccc1NC(=O)c1c(C)oc2ncnc(N3CCCCC3)c12 | x | x | x | x | n | x
O=C(COC(=O)c1c(F)cccc1F)c1ccc[nH]1 | n | n[10 µM] | x | x | x | n[9.22 µM]
CC(C)CCn1c(SCc2ccc(Cl)cc2)nc2c1c(=O)[nH]c(=O)n2C | n | n | 25µM | 11µM | u | n
O=C1COC(c2ccccc2)C2CCCCN12 (stereo unspecified) | n | x | n | n | u | n
CCOC(=O)c1ccc(-n2c(CN3CCN(CCO)CC3)nc3ccc([N+](=O)[O-])cc3c2=O)cc1 | n | n | x | u | n | n
COc1cc(NC(=O)CN2C(=O)CN(C)C2=O)c(C)cc1[N+](=O)[O-] | n | n | x | n | n | n
O=C(CCc1ccccc1)OCC(=O)c1cccc([N+](=O)[O-])c1 | n | n | x | u | n | u
CCc1cc(C(=O)NNC(=S)NC(C)c2ccccc2)cs1 (stereo unspecified) | n | n | n | n | u | 18µM
CCCCCCCCCn1c2c(c(=N)c3c1CCC3)CCC2 | n | n[10 µM] | n | n | u | 1.26µM
CCNC(=S)/N=C(/Nc1ccccc1)Nc1nc(C)cc(C)n1 | n | n[10 µM] | x | x | x | n[9.22 µM]
CCc1cccc2c(C(=O)CCl)c[nH]c12 | n | n[10 µM] | x | 8.91µM | u | u
O=C(c1cccc(F)c1)N1CCC[C@@]2(CCN(C(c3ccccc3)c3ccccc3)C2)C1 | x | n | n | 8.91µM | x | x
Cc1cccc(-c2nc(SCC(=O)N(C)c3ccccc3)c3c(=O)n(C)c(=O)n(C)c3n2)c1 | x | x | x | x | n | x
CCOc1cc(S(=O)(=O)Nc2ccc(Cl)cn2)ccc1F | n | n | n | n | n | n
Cc1nnc(SCc2cc(=O)[nH]c(/N=C(\N)Nc3ccccc3)n2)s1 | n | n[10 µM] | x | x | x | n[9.22 µM]
CCn1cc(C(=O)Nc2ccc(C(=O)N3CCCC3)cc2)c(=O)c2ccc(C)nc21 | n | n | 4µM | n | n | n
SMILES | JMJD2E inh | HTT cytoprotect | HPGD block | ALDH1A1 inh | LMNA splice mod | HttQ103 aggreg
c1ccc(CNc2ccnc(-c3cccnc3)n2)cc1 | x | n | x | n | u | x
CN(C)c1ccc(/C=N/NC(=O)C2COc3ccccc3O2)o1 (stereo unspecified) | n | x | n | 22µM | n | n
COc1ccc(C(=O)c2ccc(O)cc2)c(O)c1O | 16µM | x | u | u | u | x
CCN1C(=O)/C(=C\C=C2/C=CC=CN2CC)SC1=S | u | x | n | 25µM | n | n
CCc1nc2c(sc3nc4c(cc32)COC(C)(C)C4)c(=O)n1CCN(CC)CC | n | n | x | 10µM | u | n
Cc1cc(C)c2c(c1)N[C@H](c1cccs1)[C@@H]1CCO[C@H]21 | n | n[10 µM] | x | n | x | n[9.22 µM]
CCOC(=O)c1ccccc1NC(=O)CSc1ncc(C(=O)OCC)c(N)n1 | u | n[10 µM] | n | 20µM | n | n
CCCCS(=O)(=O)/C=C\C1C2C=CC(C2)C1S(=O)(=O)CCCC (stereo unspecified) | n | n[10 µM] | n | u | u | n[9.22 µM]
CCN1C(=O)C(CC(=O)Nc2ccc(OC)cc2)N(CCc2ccc(OC)cc2)C1=S (stereo unspecified) | n | n | x | 2.2µM | n[9.22 µM] | u
Cc1ccc(-c2csc(NC(=O)C3=NN(C4CCS(=O)(=O)C4)C(=O)CC3)n2)cc1 (stereo unspecified) | n | n[10 µM] | x | x | x | n[9.22 µM]
Cc1nc(NCc2ccco2)c(C#N)c2c1COC(C)(C)C2 | u | n | u | n | n | n
COC(=O)CN1C(=O)N/C(=C/c2cc3c(cc2OC)OCO3)C1=O | n | n | x | 7.9µM | x | n
COCCCNC(=S)NNC(=S)Nc1ccccc1 | n | n[10 µM] | x | 18µM | x | n[9.22 µM]
Cc1nc(-n2nc(C)c(Cc3ccccc3Cl)c2C)sc1C(=O)N1CCC(C)CC1 | x | x | x | x | n | x
CN(C)/C=N/C1=C(C#N)C(c2cccs2)c2ccc3ccccc3c2O1 (stereo unspecified) | u | n | x | 0.316µM | x | n
CCOC(=O)c1ccccc1NS(=O)(=O)c1ccc(OCC)cc1 | u | n[10 µM] | n | n | u | 11.2µM
CC(C)n1c(SCC(N)=O)nc2c1c(=O)[nH]c(=O)n2C | n | n | u | 22µM | n | n
CCSc1oc(-c2ccco2)nc1S(=O)(=O)c1ccc(F)cc1 | u | n[1.9 µM] | u | 25µM | n | n
O=C(O)Cc1cn(Cc2cccc(Cl)c2)c2ccccc12 | n | n[10 µM] | x | u | u | n
COc1ccc(NC(=O)C(Cl)=C(Cl)Cl)cn1 | n | n[10 µM] | x | u | u | u
CCn1ccc2cc(S(=O)(=O)N3CCCN(C(=O)Nc4ccc(C)cc4Cl)CC3)ccc21 | x | x | x | x | n | x
CCOc1ccc(N/C(=C(/C(Cl)=C(Cl)Cl)[N+](=O)[O-])n2cncn2)cc1 | u | n | u | u | n | n[9.22 µM]
CC(=O)Nc1ccc(Cc2nc3c([nH]2)c(=O)n(C)c(=O)n3C)cc1 | n | n[10 µM] | x | n | x | n[9.22 µM]
Oc1c(Cl)cc(Cl)cc1C1=NNC(c2ccc(Cl)cc2)C1 (stereo unspecified) | u | n | x | 6.31µM | x | n
CC(=O)c1ccc(NC(=S)Nc2cccc(S(=O)(=O)Nc3c(C)n(C)n(-c4ccccc4)c3=O)c2)cc1 | n | n | x | 25.1µM | n | n
SMILES | JMJD2E inh | HTT cytoprotect | HPGD block | ALDH1A1 inh | LMNA splice mod | HttQ103 aggreg
COc1ccc(-n2c(=S)[nH]c3cc(C(=O)NCCCN4CCCC4=O)ccc3c2=O)cc1OC | n | n | n | 2.5µM | n | n[9.22 µM]
CC1(C)Cc2c(ccc3ccccc23)C(=O)N1 | u | n | u | u | u | 11.2µM
Fc1cccc(Cl)c1CNn1cn[nH]c1=S | n | n | x | n | n | n
S=c1nc(-c2ccco2)[nH][nH]1 | u | n[10 µM] | 22.4µM | 25.1µM | n | n
Cc1ccc(C(=O)Nc2nnc(S(=O)(=O)N3c4ccccc4CC3C)s2)cc1 (stereo unspecified) | x | x | x | x | n | x
O=c1cc(CSc2nnnn2-c2ccccc2)nc(Nc2ccc(F)cc2)[nH]1 | n | n | n | 7.94µM | u | u
COC(=O)[C@@]1(C)CCC[C@@]2(C)c3ccc(O)c(C(C)C)c3CCC21 (stereo partly specified) | n | n | n | n | x | x
